15 compounds from PubChem BioAssay (NCATS) can be followed below.

Test [1] in a line: qHTS of pediatric cancer cell lines to identify multiple opportunities for drug repurposing: Primary screen for U-2 OS cells (AID 1347096). Note: nearly all actives have a fitted effect of over 50% in size. A digest of the protocol:
(§1)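 Cells (500-1,000/well) in growth media were settled 5 h at 37 degrees C, then given compounds for 48 h. Viability was read as CellTiter-Glo luminescence. Primary runs used MIPE at 11 points (0.78 nM-46 µM) and NPC at 8 points (0.59 nM-46 µM); follow-ups used 11 points.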

Test [2] in a line: qHTS of pediatric cancer cell lines to identify multiple opportunities for drug repurposing: Primary screen for Saos-2 cells (AID 1347097). Note: nearly all actives have a fitted effect of over 40% in size. Note: potency is the fitted concentration of half-maximal effect. A digest of the protocol:
(§2)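 ATP-based luminescence (CellTiter-Glo) quantifies viability after a 48-hour exposure. Compounds are dosed across 8 or 11 final concentrations; DMSO and 2.3 µM bortezomib serve as controls.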
(In general: In qHTS, concentration-response curves come from the screen itself.)

Test [3] is described as follows: qHTS of pediatric cancer cell lines to identify multiple opportunities for drug repurposing: Primary screen for SK-N-SH cells (AID 1347098). Note: nearly all actives have a fitted effect of over 65% in size. Note: potency is the fitted concentration of half-maximal effect. A digest of the protocol:
(§3)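 Cells (500-1,000/well) rested 5 h, then received compounds for 48 h; metabolically active cells were measured by CellTiter-Glo luminescence. Final concentrations spanned up to 46 µM (MIPE, 11-point) or 0.59 nM-46 µM (NPC, 8-point) in primary screens, 11-point in follow-ups.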

A short description of test [4]: qHTS of pediatric cancer cell lines to identify multiple opportunities for drug repurposing: Primary screen for NB1643 cells (AID 1347099). Note: nearly all actives have a fitted effect of over 50% in size. Note: potency is the fitted concentration of half-maximal effect. The procedure, abridged:
as §2

A short description of test [5]: qHTS of pediatric cancer cell lines to identify multiple opportunities for drug repurposing: Primary screen for LAN-5 cells (AID 1347100). Note: potency is the fitted concentration of half-maximal effect. A digest of the protocol:
as §1

Test [6] in a line: qHTS of pediatric cancer cell lines to identify multiple opportunities for drug repurposing: Primary screen for BT-12 cells (AID 1347101). Note: nearly all actives have a fitted effect of over 25% in size. Note: potency is the fitted concentration of half-maximal effect. The procedure, abridged:
as §3

Test [7] in a line: qHTS of pediatric cancer cell lines to identify multiple opportunities for drug repurposing: Primary screen for OHS-50 cells (AID 1347103). Note: nearly all actives have a fitted effect of over 40% in size. Note: potency is the fitted concentration of half-maximal effect. The procedure, abridged: as §3
Test [8] is described as follows: qHTS of pediatric cancer cell lines to identify multiple opportunities for drug repurposing: Primary screen for RD cells (AID 1347104). Note: nearly all actives have a fitted effect of over 55% in size. Note: potency is the fitted concentration of half-maximal effect. The procedure, abridged: as §2
A short description of test [9]: qHTS of pediatric cancer cell lines to identify multiple opportunities for drug repurposing: Primary screen for MG 63 (6-TG R) cells (AID 1347105). Note: nearly all actives have a fitted effect of over 50% in size. Note: potency is the fitted concentration of half-maximal effect. A digest of the protocol: as §2
Test [10] can be described thus: qHTS of pediatric cancer cell lines to identify multiple opportunities for drug repurposing: Primary screen for control Hh wild type fibroblast cells (AID 1347106).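 Note: series mostly up to about 46 µM; a drop in luminescence marks cytotoxicity and a rise apparent proliferation; nearly all actives have a fitted effect of over 55% in size.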 The procedure, abridged:
as §1

A short description of test [11]: qHTS of pediatric cancer cell lines to identify multiple opportunities for drug repurposing: Primary screen for NB-EBc1 cells (AID 1347095). Note: potency is the fitted concentration of half-maximal effect. A digest of the protocol: as §2
The nature of test [12]: qHTS of pediatric cancer cell lines to identify multiple opportunities for drug repurposing: Primary screen for Rh18 cells (AID 1347102). Note: nearly all actives have a fitted effect of over 65% in size. Note: potency is the fitted concentration of half-maximal effect. A digest of the protocol: as §1
The nature of test [13]: qHTS of pediatric cancer cell lines to identify multiple opportunities for drug repurposing: Primary screen for Rh30 cells (AID 1347107). Note: series mostly up to about 46 µM; nearly all actives have a fitted effect of over 75% in size. A digest of the protocol:
as §1

Test [14] in a line: qHTS of pediatric cancer cell lines to identify multiple opportunities for drug repurposing: Primary screen for Rh41 cells (AID 1347108). Note: nearly all actives have a fitted effect of over 70% in size. Note: potency is the fitted concentration of half-maximal effect. The procedure, abridged: as §2
The nature of test [15]: qHTS of pediatric cancer cell lines to identify multiple opportunities for drug repurposing: Confirmatory screen for NB1643 cells (AID 1347109). Note: nearly all actives have a fitted effect of over 45% in size. Note: potency is the fitted concentration of half-maximal effect. The procedure, abridged: as §1
Test [16] is described as follows: qHTS of pediatric cancer cell lines to identify multiple opportunities for drug repurposing: Confirmatory screen for A673 cells (AID 1347110).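 Note: cells exposed to compound for 48 h before the viability read; nearly all actives have a fitted effect of over 65% in size.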 Note: potency is the fitted concentration of half-maximal effect. The procedure, abridged:
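qHTS titration format: primary MIPE 0.78 nM-46 µM (11 pts), NPC 0.59 nM-46 µM; confirmation 11 pts. 48 h, CTG luminescence.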

Test [17] in a line: qHTS of pediatric cancer cell lines to identify multiple opportunities for drug repurposing: Confirmatory screen for SK-N-MC cells (AID 1347111).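 Note: potency is the fitted concentration of half-maximal effect; cells exposed to compound for 48 h before the readout; nearly all actives have a fitted effect of over 70% in size.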 The procedure, abridged:
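Metabolically active cells were quantified by ATP-dependent luminescence (CellTiter-Glo, 15 min at room temperature) following 48 h treatment. Cells had been plated at 500-1,000 per well and settled for 5 h beforehand.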

Test [18] can be described thus: qHTS of pediatric cancer cell lines to identify multiple opportunities for drug repurposing: Confirmatory screen for LAN-5 cells (AID 1347113). Note: nearly all actives have a fitted effect of over 65% in size. The procedure, abridged:
as §1

Test [19] in a line: qHTS of pediatric cancer cell lines to identify multiple opportunities for drug repurposing: Confirmatory screen for DAOY cells (AID 1347114). Note: nearly all actives have a fitted effect of over 65% in size. A digest of the protocol:
(§4)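 Viability measured as metabolically active cells via CellTiter-Glo luminescence following 48 hours of compound exposure, 11-point dilutions in confirmatory testing. 500-1,000 cells/well plated 5 hours before dosing; controls were DMSO and 2.3 µM bortezomib.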

Test [20] is described as follows: qHTS of pediatric cancer cell lines to identify multiple opportunities for drug repurposing: Confirmatory screen for SJ-GBM2 cells (AID 1347116). Note: nearly all actives have a fitted effect of over 60% in size. Note: potency is the fitted concentration of half-maximal effect. A digest of the protocol:
as §4

Molecules are shown by their SMILES. Values joined by “and” are separate entries in the source; they are usually repeats but may differ in a detail not shown here. Equal entries are not always repeated. Results filed as inconclusive are left out. Active and inactive are the calls of the source. Calls come from the whole dose curve; as a rule, active = well fitted curve in the direction sought with a large enough effect; inconclusive = small, poorly fitted or top-dose-only effect, or another doubt; inactive = no such curve, though single readings can be large; an effect the other way counts as inactive or inconclusive.

As for `CC[C@H](C)C(=O)O[C@H]1C[C@@H](C)C=C2C=C[C@H](C)[C@H](CC[C@@H]3C[C@@H](O)CC(=O)O3)[C@H]21`, the Potency result in test [1], in test [4], in test [5], in [8] and in test [10] was “inactive” in each case. For the same compound, the Potency was 5.9 µM (active) in [2]; 4.86 µM (active) and 19.2 µM (active) in [3]; 1.23 µM (active) and 3.43 µM (active) in [6]; 6.92 µM (active) and 9.68 µM (active) in [7]; 4.22 µM (active) and 4.69 µM (active) in test [9].

As for `COc1cnc(NS(=O)(=O)c2ccc(N)cc2)nc1`, the Potency result in [11], in [2], in test [6], in [12], in [7] and in [9] was “inactive” throughout. Besides, the Potency entry in test [10], in [13] and in test [14] was “inactive” throughout.

As for `CCOC(=O)[C@H](CCc1ccccc1)N[C@H]1CS[C@H](c2cccs2)CN(CC(=O)O)C1=O`, the Potency result in test [10], in [13], in test [15], in [18], in test [19] and in test [20] was “inactive” throughout. For the same compound, the Potency is 10.4 µM (active) in [16] and 9.27 µM (active) in test [17].

Regarding `O=S(=O)(O)CCS`, the Potency result in test [11], in test [2], in [3], in test [5], in test [6] and in test [12] was “inactive” throughout. Also, the Potency result in [7], in [8], in test [9], in test [10], in test [13] and in [14] was “inactive” throughout. Further, the Potency entry in test [16] and in test [19] was “inactive” in each case.

With `CNS(=O)(=O)CCc1ccc2[nH]cc(C3CCN(C)CC3)c2c1`, the Potency result in test [1], in test [2], in test [12], in test [13], in test [14] and in [15] was “inactive” throughout. Further, the Potency entry in test [18], in [19] and in [20] was “inactive” each time. In addition, the Potency was 3.69 µM (active) in test [16] and 4.14 µM (active) in test [17].

On to `O=C(O)c1ccc(-n2nc(-c3ccccc3O)nc2-c2ccccc2O)cc1`, for which the figures for the Potency in test [11] and in test [7] were 8.33 µM (active) and 21.7 µM (active), respectively. The Potency result in [5], in [12], in test [9] and in test [10] was “inactive” throughout.

`COc1ccc(-c2ccc3cc(C(=O)O)ccc3c2)cc1C12CC3CC(CC(C3)C1)C2`: the Potency is 2.35 µM (active) in [11]; 18.7 µM (active) in test [2]; 0.0153 µM (active) in [7]; 9.27 µM (active) in test [15]; 5.85 µM (active) in test [16]; 2.61 µM (active) in test [17]. Also, the Potency result in [3], in [4], in [6], in [12], in test [8] and in test [10] was “inactive” in each case. The Potency entry in test [13], in test [14] and in test [19] was “inactive” each time.

For the compound `COc1ccc2cc3[n+](cc2c1OC)CCc1cc2c(cc1-3)OCO2`, the Potency entry in test [1], in test [3], in [10] and in test [13] was “inactive” each time. The Potency in [4] is 15 µM (active) and 18.7 µM (active); in [5], 10.6 µM (active) and 16.6 µM (active); in [6], 3.09 µM (active) and 4.32 µM (active); in test [7], 4.37 µM (active) and 7.69 µM (active); in test [8], 10.5 µM (active); in test [9] it was 26.6 µM (active).

Regarding `COc1ccc(C(=O)CC(=O)c2ccc(C(C)(C)C)cc2)cc1`, the Potency entry in [7], in test [9], in test [10], in test [15], in [16] and in test [18] was “inactive” in each case. Besides, the Potency result in [19] and in [20] was “inactive” in each case. The Potency in [17] is 26.1 µM (active).

Turning to `Nc1nc(F)nc2c1ncn2[C@@H]1O[C@H](CO)[C@@H](O)[C@@H]1O`, the Potency in [11] is 841 nM (active) and 1.05 µM (active); in test [2], 150 nM (active) and 935 nM (active); in [4] it was 372 nM (active); in test [5], 11.9 µM (active) and 469 nM (active); in test [6], 1.53 µM (active); in test [7], 55 nM (active) and 485 nM (active). Also, the Potency is 0.833 µM (active) in [8]; 42.2 nM (active) and 590 nM (active) in [9]; 1.48 µM (active) in test [14]; 0.465 µM (active) in [15]; 1.85 µM (active) in test [16]; 0.465 µM (active) in [17]. The Potency in test [20] is 1.65 µM (active). Besides, the Potency entry in test [10] and in test [19] was “inactive” each time.

Regarding `CO[C@@H]1[C@@H](OC(N)=O)[C@@H](O)[C@H](Oc2ccc3c(O)c(NC(=O)c4ccc(O)c(CC=C(C)C)c4)c(=O)oc3c2C)OC1(C)C`, the Potency entry in test [2], in test [3], in test [4], in test [5], in [6] and in test [12] was “inactive” throughout. In addition, the Potency entry in [7], in [8], in test [9], in test [10] and in test [14] was “inactive” throughout.

Regarding `CCCCc1oc2ccc(NS(C)(=O)=O)cc2c1C(=O)c1ccc(OCCCN(CCCC)CCCC)cc1`, the Potency in [2] is 18.7 µM (active) and 23.7 µM (active); in test [3], 27.1 µM (active) and 17.2 µM (active); in test [4], 18700 nM (active); in [5], 11.8 µM (active) and 18.8 µM (active); in test [6], 19.3 µM (active) and 12.3 µM (active); in test [12], 18.7 µM (active). The Potency in [7] is 10.9 µM (active) and 15.5 µM (active); in test [8], 18.7 µM (active) and 23.7 µM (active); in test [9], 21.1 µM (active); in test [14], 23.5 µM (active). For the same compound, the Potency entry in test [10] is “inactive”.

Turning to `CN(Cc1cc(Br)cc(Br)c1N)C1CCCCC1`, the Potency entry in test [1], in [3], in test [4], in [5], in test [6] and in test [12] was “inactive” throughout. Besides, the Potency result in test [8], in [9], in [10], in [13] and in [14] was “inactive” each time.

For `CC(C)Cn1cnc2c(N)nc3ccccc3c21`, the Potency result in [1], in test [12], in [9], in [10] and in test [13] was “inactive” in each case.

`O[C@@H](CNC[C@H](O)[C@H]1CCc2cc(F)ccc2O1)[C@@H]1CCc2cc(F)ccc2O1`: the Potency in [11] was 21.1 µM (active); in test [2] it was 26.4 µM (active); in test [3] it was 27.3 µM (active); in test [6], 27.3 µM (active); in test [7], 24.3 µM (active) and 27.6 µM (active); in [8], 33.2 µM (active). For the same compound, the Potency entry in test [10] and in test [13] was “inactive” each time.
